# Assay results taken from PubChem BioAssay (Tox21).
# Values joined by “and” are separate entries in the source; they are usually repeats but may differ in a detail not shown here. Identical values can stand only once. Results filed as inconclusive are left out. A call without a number means that no potency is given here. More than one record can exist for a structure, and the calls need not agree. Active and inactive are the calls of the source. Calls follow the shape of the dose curve; as a rule, active = well fitted cell-killing curve with a large enough effect in the repeat runs; inconclusive = weak or mixed curves, or effect the other way; inactive = no such curve, though single readings can be large or run the other way.
# Experiment: qHTS assay for identifying genotoxic compounds that show differential cytotoxicity against isogenic chicken DT40 cell lines with known DNA damage response pathways - Rev3 mutant cell line (AID 743014); also: nearly all actives have a fitted effect of over 55% in size
# Settings: chicken DT40 Rev3-/- viability, CellTiter-Glo, 40 h; series mostly up to 68.4 µM
# From the text: National Center for Advancing Translational Sciences [NCATS]
# NIH Chemical Genomics Center [NCGC]
# U.S. Environmental Protection Agency [EPA]
# National Institutes of Environmental Health Sciences [NIEHS]
# National Toxicology Program [NTP]
# U.S. Food and Drug Administration [FDA]
# DNA repair pathways play a critical role in cellular homeostasis by repairing DNA damage induced by endogenous processes and xenobiotics. Isogenic chicken DT40 cell lines deficient in different DNA repair pathways can be used to identify genotoxic compounds and aid in characterizing the nature of the DNA damage induced. Two DNA repair-deficient cell lines with disrupted genes, Rad54/Ku70 or Rev3, were used to screen the Tox21 10K compound library. Possible genotoxicity was based on the presence of a significant increase in cytotoxicity in one or more of the DNA repair-deficient cell lines compared to that observed in the parental DNA repair-proficient cell line. CellTiter Glo viability assay (Promega, Madison, WI) was used to measure cell viability in these cells after compound treatment. This assay includes the data from the Rev3 mutant cell line.
# Tox21 Assay Protocol Summary:
# 300 DT40 mutant cells in 5 uL/well were dispensed into white, solid-bottom 1536-well plates using a Multidrop Combi (ThermoFisher Scientific, Waltham, MA) dispenser. After the assay plates were incubated at 37 C/5% CO2 for approximately 0.5 hour, 23 nL of compounds dissolved in DMSO, positive controls or DMSO only was transferred into the assay plate by a pintool work station (Kalypsys, San Diego, CA). The assay plates were incubated at 37 C/5% CO2 for 40 hours. After 5 uL per well of CellTiter-Glo reagent was added into each well of the assay plates, the plates were incubated for 30 min at room temperature and the luminescence intensity of the plates was measured using a ViewLux (PerkinElmer, Shelton, CT) plate reader.
# Potency is read from the fitted curve at half-maximal effect.
row,Structure (SMILES),Potency
1,CCCCCCCCCCCCCO,inactive
2,CC/C=C\C/C=C\C/C=C\CCCCCCCC(=O)O,inactive and 48.6 µM (active)
3,Cc1ccc(C(C)(C)C)c(O)c1,inactive and 48.6 µM (active)
4,COC(=O)CC(=O)OC,inactive
5,Nc1ccc(N)c(Cl)c1,61 µM (active) and inactive
6,O=[Se](O)O,545 nM (active) and 4.16 µM (active)
7,NC[C@H](O)c1ccc(O)c(O)c1,21.1 µM (active) and 17.2 µM (active)
8,C[C@]12C=CC(=O)C=C1CC[C@H]1[C@@H]3C[C@@H](O)[C@](O)(C(=O)CO)[C@@]3(C)C[C@H](O)[C@@]12F,8.63 µM (active)
9,Cc1cccc(Nc2ccccc2C(=O)O)c1C,inactive
10,O=S1(=O)CCCO1,inactive
11,CC[C@]12CCCN3CCc4c(n(c5ccccc45)[C@@](O)(C(=O)OC)C1)[C@@H]32,inactive
12,Oc1ccc(C(c2ccc(O)cc2)C(Cl)(Cl)Cl)cc1,60.9 µM (active) and 48.6 µM (active)
13,Cc1ccc(S(=O)(=O)NCl)cc1,inactive
14,OC[C@@H](O)[C@@H](O[C@@H]1O[C@H](CO)[C@H](O)[C@H](O)[C@H]1O)[C@H](O)[C@@H](O)CO,inactive
15,CCCCCCC(C)O (stereo not given),inactive
16,Brc1nc2ccccc2s1,inactive
17,C=C[C@@]1(C)CC(=O)[C@]2(O)[C@@]3(C)[C@@H](O)CCC(C)(C)[C@@H]3[C@H](O)[C@H](OC(C)=O)[C@@]2(C)O1,inactive and 48.6 µM (active)
18,NCCOCCO,inactive
19,CC(C)=CCO,inactive
20,CC(C)[C@@H]1CC[C@@H](C)CC1=O,inactive

row,Structure (SMILES),Potency
1,O=C(O)c1cc(=O)[nH]c(=O)[nH]1,inactive
2,OCCNCCO,inactive
3,COc1ccc(-c2coc3cc(O)cc(O)c3c2=O)cc1,27.3 µM (active)
4,COc1ccc2nc(N)sc2c1,inactive
5,C/C=C/C(=O)N(CC)c1ccccc1C,54.5 µM (active)
6,CC(=O)Nc1ccc2c(c1)Cc1cc(NC(C)=O)ccc1-2,inactive
7,c1ccc2ncccc2c1,inactive
8,CN1CCOCC1,inactive
9,CCO[Si](CCCNC(N)=O)(OCC)OCC,inactive
10,COC(=O)C(C)Oc1ccc(Oc2ncc(C(F)(F)F)cc2Cl)cc1 (stereo not given),54.5 µM (active)
11,CCCCCCCC/C=C\CCCCCCCC(=O)O,inactive
12,Cc1ccc(N)c([N+](=O)[O-])c1,inactive
13,FC(F)(F)C(Cl)Br (stereo not given),inactive
14,CC(C)(C)c1cccc(C(C)(C)C)c1O,inactive
15,CC(=O)OC(C)C,inactive
16,O=C(CCCN1CCC(O)(c2ccc(Cl)cc2)CC1)c1ccc(F)cc1,3.35 µM (active) and 1.72 µM (active)
17,O=C(O)CCCC(=O)O,inactive
18,C=C[Si](OCCOC)(OCCOC)OCCOC,inactive and 30.6 µM (active)
19,CCCCCCCCCCCCO,inactive
20,CC(C)(Oc1ccc(Cl)cc1)C(=O)O,inactive
